Among the data in PubChem BioAssay (NCI) are growth values, retold here.

Some test systems named below: HCT-15 colon; HT29 colon; SNB-75 CNS; SNB-19 CNS; U251 CNS; PC-3 prostate; SK-MEL-5 melanoma; UACC-62 melanoma; LOX IMVI melanoma; SK-MEL-28 melanoma.
Experiment in all cases: NCI-60 one-dose screen, 48 h (100 = growth as untreated, 0 = no growth, -100 = all killed)
Common to all, as to settings: 10 µM unless noted

Molecules are shown by their SMILES. The panel holds about 83,000 compounds, 20% with a hit somewhere; the sample as a whole holds those more often.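 Values shown are percent growth following 48 h exposure of cells in 96-well plates to a single concentration of compound; below 10 was considered active.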 Values without a mark were called inactive. The source made the active and inactive calls.

As to `CCN(CC)c1cn(-c2ccc(S(N)(=O)=O)cc2)nn1`, the growth with HCT-15 colon is 105%; in the experiment with HT29 colon, 97.9%; with SNB-75 CNS it was 83%; in the experiment with SNB-19 CNS, 102%; in the experiment on U251 CNS, 100%; in the experiment with PC-3 prostate, 101%. In addition, the growth with SK-MEL-5 melanoma is 104%; with UACC-62 melanoma it was 94.9%; with LOX IMVI melanoma, 106%; with SK-MEL-28 melanoma, 105%.
For `O=C(O)c1ccc(-n2cc(CNc3cc(F)c(F)c(F)c3)c(-c3cccc(F)c3)n2)cc1`, the growth with HCT-15 colon is 46.8%; in the experiment with HT29 colon it was 106%; in the experiment on SNB-75 CNS, 106%; in the experiment on SNB-19 CNS, 97.4%; in the experiment with U251 CNS, 93.3%; with PC-3 prostate, 79.1%. For the same molecule, the growth was 67.4% in the experiment on SK-MEL-5 melanoma, 58.2% with UACC-62 melanoma, 104% with LOX IMVI melanoma and 83.2% in the experiment with SK-MEL-28 melanoma.
Take `CCOP(=O)(OCC)OC[C@]12CCC(C)(C)C=C1[C@H]1CC[C@@H]3[C@@]4(C)CC[C@H](OP(=O)(OCC)OCC)C(C)(C)[C@@H]4CC[C@@]3(C)[C@]1(C)CC2`: the growth was -73.3% (active) in the experiment on HCT-15 colon; -42.4% (active) in the experiment with HT29 colon; -11.5% (active) in the experiment with SNB-75 CNS; -12.4% (active) in the experiment with SNB-19 CNS; -84.9% (active) in the experiment on U251 CNS; 0.0741% (active) in the experiment on PC-3 prostate. The growth in the experiment on SK-MEL-5 melanoma was -93.4% (active); with UACC-62 melanoma, -29.4% (active); with LOX IMVI melanoma, -90.1% (active); in the experiment with SK-MEL-28 melanoma, -31% (active).
For the molecule `CC(Nc1c(C#N)cnc2ccc(-c3cnc(N)nc3)cc12)c1ccccc1` (stereo not given), the growth was 9.92% (active) in the experiment on HCT-15 colon; 17.4% in the experiment on HT29 colon; 18.9% with SNB-75 CNS; 20.4% in the experiment on SNB-19 CNS; 21% in the experiment on U251 CNS; 10.8% in the experiment on PC-3 prostate. Besides, the growth was -67.3% (active) in the experiment on SK-MEL-5 melanoma, 3.27% (active) in the experiment on UACC-62 melanoma, 4.6% (active) in the experiment with LOX IMVI melanoma and 17.9% in the experiment with SK-MEL-28 melanoma.
With `Cn1cc(CNc2nc3ccc(OC/C(=C/F)CN)cc3o2)ccc1=O`, the growth was 103% with HCT-15 colon; 111% with HT29 colon; 110% with SNB-75 CNS; 98% with SNB-19 CNS; 106% in the experiment with U251 CNS; 107% in the experiment with PC-3 prostate. Also, the growth in the experiment on SK-MEL-5 melanoma is 104%; in the experiment on UACC-62 melanoma, 95.1%; in the experiment on LOX IMVI melanoma, 98.2%; with SK-MEL-28 melanoma, 99.4%.
`Cc1ccc(S(=O)(=O)N(CC[C@@H]2C[C@H]2c2cc3ccccc3o2)S(=O)(=O)c2ccc(C)cc2)cc1`: the growth was 94.5% in the experiment with HCT-15 colon; 94% in the experiment with HT29 colon; 89% with SNB-75 CNS; 94.6% in the experiment with SNB-19 CNS; 92.5% in the experiment on U251 CNS; 87% with PC-3 prostate. For the same molecule, the growth was 96.1% in the experiment with SK-MEL-5 melanoma, 69.1% in the experiment on UACC-62 melanoma, 95.1% in the experiment with LOX IMVI melanoma and 93.5% in the experiment on SK-MEL-28 melanoma.
Consider `O=C(CCn1c[n+](CC(=O)c2ccc(F)cc2)c2ccccc21)Nc1cccc2cccnc12`, for which the growth in the experiment on HCT-15 colon is 106%; in the experiment on HT29 colon, 58.6%; in the experiment on SNB-75 CNS it was 75.6%; with SNB-19 CNS, 71.1%; in the experiment with U251 CNS, 79.3%; in the experiment on PC-3 prostate it was 63.4%. In addition, the growth in the experiment on SK-MEL-5 melanoma is 33.4%; in the experiment with UACC-62 melanoma, 55.7%; with LOX IMVI melanoma, 84.6%; in the experiment on SK-MEL-28 melanoma, 60.1%.
For the molecule `CCN(CC)c1ccc(NC2=C(Cl)C(=O)c3nc(C)ccc3C2=O)cc1`, the growth is -52.7% (active) in the experiment with HCT-15 colon; 104% in the experiment with HT29 colon; 126% in the experiment on SNB-75 CNS; 102% in the experiment with SNB-19 CNS; 94.3% with U251 CNS; 74.2% in the experiment with PC-3 prostate. Moreover, the growth in the experiment on SK-MEL-5 melanoma was 79.3%; in the experiment with UACC-62 melanoma it was 95.2%; in the experiment with LOX IMVI melanoma it was -71.6% (active); in the experiment with SK-MEL-28 melanoma, 37.5%.
Take `CCCCCc1ccc(S(=O)(=O)Nc2cc(-c3csc(NC(=O)CN4CCN(C)CC4)n3)ccc2OC)cc1`: the growth was -58.9% (active) in the experiment on HCT-15 colon; -31.1% (active) in the experiment with HT29 colon; 91.2% with SNB-75 CNS; 6.64% (active) in the experiment with SNB-19 CNS; -18.2% (active) in the experiment with U251 CNS; 23.2% in the experiment on PC-3 prostate. Also, the growth in the experiment on SK-MEL-5 melanoma was -93.5% (active); with UACC-62 melanoma, -58.5% (active); in the experiment with LOX IMVI melanoma it was -94% (active); in the experiment with SK-MEL-28 melanoma, -69.4% (active).
As for `N#Cc1c(-c2cccs2)cc(-c2cnccn2)nc1SCC(=O)Nc1ccc(Br)cc1`, the growth in the experiment on HCT-15 colon is 82.9%; in the experiment on HT29 colon it was 90.9%; in the experiment with SNB-75 CNS, 50.6%; with SNB-19 CNS, 69.4%; in the experiment on U251 CNS, 83%; with PC-3 prostate, 86.9%. In addition, the growth in the experiment on SK-MEL-5 melanoma was 91.1%; in the experiment with UACC-62 melanoma it was 78.9%; with LOX IMVI melanoma, 53.3%; in the experiment on SK-MEL-28 melanoma, 89.7%.
On to `COc1ccc2c(c1)c(-c1cc(N)n3nc(-c4cn(C)c5ccc(OC)cc45)cc3n1)cn2C`, for which the growth with HCT-15 colon is 29.8%; with HT29 colon it was 75.6%; in the experiment with SNB-75 CNS it was 98.2%; in the experiment on SNB-19 CNS, 107%; in the experiment with U251 CNS it was -30.9% (active); in the experiment on PC-3 prostate it was 88.7%. In addition, the growth with SK-MEL-5 melanoma is 102%; with UACC-62 melanoma it was 100%; with LOX IMVI melanoma it was 105%; with SK-MEL-28 melanoma it was 113%.
`NC(N)=Nc1ccc(Oc2cccc(Nc3ccc(Cl)c(C(F)(F)F)c3)c2)cn1`: the growth in the experiment on HCT-15 colon was -63.5% (active); in the experiment with HT29 colon, -39.2% (active); with SNB-75 CNS, 20.3%; in the experiment with SNB-19 CNS, -77% (active); in the experiment with U251 CNS, -82.2% (active); in the experiment on PC-3 prostate, -89.4% (active). Also, the growth is 26.7% in the experiment with SK-MEL-5 melanoma, -78.3% (active) in the experiment on UACC-62 melanoma, -83.8% (active) in the experiment on LOX IMVI melanoma and -28.6% (active) in the experiment with SK-MEL-28 melanoma.
For `CN(C)CCCOc1ccc2c(c1)CN(C(=O)c1cc(C(=O)N3Cc4cccc(F)c4C3)ccc1O)C2`, the growth was 88.5% with HCT-15 colon; 106% in the experiment on HT29 colon; 95% with SNB-75 CNS; 101% in the experiment with SNB-19 CNS; 98.4% in the experiment on U251 CNS; 102% in the experiment on PC-3 prostate. The growth with SK-MEL-5 melanoma is 98.2%; in the experiment on UACC-62 melanoma, 96.3%; in the experiment with LOX IMVI melanoma, 91.8%; in the experiment with SK-MEL-28 melanoma it was 104%.
